According to ChEMBL document CHEMBL1961873, “Compounds: GSK PKIS; Assays: Nanosyn kinase panel” (2012):

Assays:
[1] = biological target: Serine/threonine-protein kinase pim-2 (Homo sapiens) (UniProt Q9P1W9); conditions: at 1 µM;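 note: each value is a mean of the inhibition measurements against the kinase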
[2] = biological target: Serine/threonine-protein kinase pim-3 (Homo sapiens) (UniProt Q86V86); conditions: at 0.1 µM
[3] = biological target: Serine/threonine-protein kinase pim-3 (Homo sapiens) (UniProt Q86V86); conditions: at 1 µM
[4] = biological target: T1, MAP kinase-activated protein kinase 5 (Homo sapiens) (UniProt Q8IW41); conditions: at 0.1 µM
T1 sequence (whole entry): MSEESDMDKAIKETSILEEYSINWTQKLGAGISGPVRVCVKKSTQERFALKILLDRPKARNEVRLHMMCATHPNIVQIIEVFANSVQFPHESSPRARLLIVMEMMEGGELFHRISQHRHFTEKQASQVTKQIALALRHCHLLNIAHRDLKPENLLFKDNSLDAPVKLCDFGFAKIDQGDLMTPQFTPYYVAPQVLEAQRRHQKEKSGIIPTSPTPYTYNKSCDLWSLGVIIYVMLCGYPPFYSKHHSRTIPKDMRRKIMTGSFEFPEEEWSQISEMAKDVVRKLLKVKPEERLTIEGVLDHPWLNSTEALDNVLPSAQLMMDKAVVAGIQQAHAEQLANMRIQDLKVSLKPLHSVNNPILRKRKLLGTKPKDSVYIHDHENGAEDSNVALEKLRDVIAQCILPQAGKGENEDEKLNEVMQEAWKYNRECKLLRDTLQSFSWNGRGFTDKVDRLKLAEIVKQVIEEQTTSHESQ

[5] = biological target: T1, MAP kinase-activated protein kinase 5 (Homo sapiens); conditions: at 1 µM
[6] = biological target: Serine/threonine-protein kinase SIK1 (Homo sapiens) (UniProt P57059); conditions: at 0.1 µM
[7] = biological target: Serine/threonine-protein kinase SIK1 (Homo sapiens) (UniProt P57059); conditions: at 1 µM
[8] = biological target: Serine/threonine-protein kinase SIK2 (Homo sapiens) (UniProt Q9H0K1); conditions: at 0.1 µM
[9] = biological target: Serine/threonine-protein kinase SIK2 (Homo sapiens) (UniProt Q9H0K1); conditions: at 1 µM
[10] = biological target: T2, Serine/threonine-protein kinase TBK1 (Homo sapiens) (UniProt Q9UHD2); conditions: at 0.1 µM;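 note: values are the mean TBK1 inhibition, taken from the GSK PKIS screening data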
T2 sequence (whole entry): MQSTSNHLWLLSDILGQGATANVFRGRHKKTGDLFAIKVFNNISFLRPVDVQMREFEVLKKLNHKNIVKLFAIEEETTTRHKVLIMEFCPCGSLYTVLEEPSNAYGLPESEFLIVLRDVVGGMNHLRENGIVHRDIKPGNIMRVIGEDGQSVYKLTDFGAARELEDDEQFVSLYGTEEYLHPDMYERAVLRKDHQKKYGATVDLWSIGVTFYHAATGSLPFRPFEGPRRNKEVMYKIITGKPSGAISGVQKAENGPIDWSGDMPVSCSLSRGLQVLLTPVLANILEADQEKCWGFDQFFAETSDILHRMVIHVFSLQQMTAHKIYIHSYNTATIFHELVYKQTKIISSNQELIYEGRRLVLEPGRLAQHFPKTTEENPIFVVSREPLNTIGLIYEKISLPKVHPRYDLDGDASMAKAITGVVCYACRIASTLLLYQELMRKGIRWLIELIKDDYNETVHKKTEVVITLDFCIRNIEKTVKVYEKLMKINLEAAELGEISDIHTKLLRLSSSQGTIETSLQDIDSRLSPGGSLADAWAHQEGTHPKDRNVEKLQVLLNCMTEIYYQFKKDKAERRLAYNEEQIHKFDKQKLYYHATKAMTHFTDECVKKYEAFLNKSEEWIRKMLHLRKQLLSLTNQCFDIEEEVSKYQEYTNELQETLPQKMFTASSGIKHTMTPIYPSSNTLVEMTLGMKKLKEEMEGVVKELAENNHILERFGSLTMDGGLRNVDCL

Serine/threonine-protein kinase pim-2 (Homo sapiens), sequence (Q9P1W9 whole entry, looked up): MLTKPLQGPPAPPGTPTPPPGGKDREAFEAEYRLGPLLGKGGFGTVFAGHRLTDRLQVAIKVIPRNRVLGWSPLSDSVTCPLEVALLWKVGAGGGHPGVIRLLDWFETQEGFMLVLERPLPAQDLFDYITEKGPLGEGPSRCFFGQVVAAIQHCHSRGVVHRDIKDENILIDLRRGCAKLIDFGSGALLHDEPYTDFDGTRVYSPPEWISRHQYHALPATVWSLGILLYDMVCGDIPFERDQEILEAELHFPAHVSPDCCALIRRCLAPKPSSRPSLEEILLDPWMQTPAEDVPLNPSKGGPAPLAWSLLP
Serine/threonine-protein kinase SIK2 (Homo sapiens), sequence (Q9H0K1 whole entry, looked up): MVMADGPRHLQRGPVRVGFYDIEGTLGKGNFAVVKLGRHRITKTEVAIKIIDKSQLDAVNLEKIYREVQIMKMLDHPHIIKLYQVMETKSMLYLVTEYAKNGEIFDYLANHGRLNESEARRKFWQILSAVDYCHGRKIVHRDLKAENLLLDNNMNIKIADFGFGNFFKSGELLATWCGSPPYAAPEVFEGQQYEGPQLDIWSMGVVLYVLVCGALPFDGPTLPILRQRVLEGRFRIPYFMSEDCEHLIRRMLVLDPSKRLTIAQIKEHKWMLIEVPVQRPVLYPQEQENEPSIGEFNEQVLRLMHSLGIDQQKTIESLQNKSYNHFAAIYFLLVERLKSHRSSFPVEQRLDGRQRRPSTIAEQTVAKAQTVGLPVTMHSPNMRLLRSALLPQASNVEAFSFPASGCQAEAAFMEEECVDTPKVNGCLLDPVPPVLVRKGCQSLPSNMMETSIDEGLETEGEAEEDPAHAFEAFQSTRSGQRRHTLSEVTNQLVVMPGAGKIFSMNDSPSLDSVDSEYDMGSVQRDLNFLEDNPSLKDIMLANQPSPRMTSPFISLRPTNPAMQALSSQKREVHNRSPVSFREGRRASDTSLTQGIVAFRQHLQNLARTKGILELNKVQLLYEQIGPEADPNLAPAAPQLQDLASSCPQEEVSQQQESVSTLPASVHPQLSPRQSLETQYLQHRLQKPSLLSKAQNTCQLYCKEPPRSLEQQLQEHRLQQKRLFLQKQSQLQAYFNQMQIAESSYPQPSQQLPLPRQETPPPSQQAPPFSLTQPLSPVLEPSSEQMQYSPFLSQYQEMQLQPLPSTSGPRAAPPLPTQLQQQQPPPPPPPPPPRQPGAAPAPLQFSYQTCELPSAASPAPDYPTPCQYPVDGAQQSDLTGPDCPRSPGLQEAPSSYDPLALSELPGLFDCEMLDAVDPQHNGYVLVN
Serine/threonine-protein kinase SIK1 (Homo sapiens), sequence (P57059 whole entry): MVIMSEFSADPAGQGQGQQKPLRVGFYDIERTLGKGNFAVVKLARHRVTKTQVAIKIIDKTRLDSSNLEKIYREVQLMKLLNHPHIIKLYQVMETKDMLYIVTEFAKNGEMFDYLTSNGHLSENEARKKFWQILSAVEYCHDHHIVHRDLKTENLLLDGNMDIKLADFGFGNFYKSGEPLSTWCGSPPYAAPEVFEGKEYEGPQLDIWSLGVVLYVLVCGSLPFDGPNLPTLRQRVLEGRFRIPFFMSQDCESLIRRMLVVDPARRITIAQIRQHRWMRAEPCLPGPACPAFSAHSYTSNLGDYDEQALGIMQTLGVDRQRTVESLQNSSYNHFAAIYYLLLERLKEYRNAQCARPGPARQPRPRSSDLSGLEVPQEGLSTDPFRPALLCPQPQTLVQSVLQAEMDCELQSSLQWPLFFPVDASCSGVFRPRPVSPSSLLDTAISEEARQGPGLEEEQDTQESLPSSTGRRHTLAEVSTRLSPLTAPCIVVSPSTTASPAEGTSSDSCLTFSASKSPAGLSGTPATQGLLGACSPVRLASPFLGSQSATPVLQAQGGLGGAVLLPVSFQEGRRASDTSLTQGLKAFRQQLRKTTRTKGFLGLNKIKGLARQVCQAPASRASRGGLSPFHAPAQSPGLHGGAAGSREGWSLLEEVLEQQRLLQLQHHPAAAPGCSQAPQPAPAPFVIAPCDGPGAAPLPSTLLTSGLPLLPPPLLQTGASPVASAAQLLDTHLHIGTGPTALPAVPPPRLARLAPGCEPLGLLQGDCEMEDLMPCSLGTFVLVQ

Compound	inhibition [1] [%]	inhibition [2] [%]	inhibition [3] [%]	inhibition [4] [%]	inhibition [5] [%]	inhibition [6] [%]	inhibition [7] [%]	inhibition [8] [%]	inhibition [9] [%]	inhibition [10] [%]
CCCN1CCC(c2ccc(Nc3nc(Nc4cc(F)ccc4C(N)=O)c4cc[nH]c4n3)c(OC)c2)CC1	13.3	8.07	49.4	6.44	40.9	10.1	14.7	10.9	11.7	0.75
COc1ccc2c(-c3ccnc(Nc4cccc(OC(F)(F)F)c4)n3)cnn2n1	0.02	0.74	1.07	1.98	3.27	7.04	12.8	9.16	12.1	7.22
O=C(O[C@H]1CN[C@H](C#Cc2cc3ncnc(Nc4ccc(Cc5ccccc5)cc4)c3s2)C1)N1CCOCC1	1.06	1.54	3.8	0.58	-0.05	0.92	-0.23	-0.21	-0.83	-0.27
Nc1ncc(-c2cccc(S(N)(=O)=O)c2)c2scc(-c3ccc(F)c(Cl)c3)c12	0.78	1.11	0.91	1.73	1.77	20.4	61	9.17	28.8	3.75
c1cc(-c2cnn3nc(N4CCOCC4)ccc23)nc(NC2CC2)n1	0.92	-0.59	4.8	1.08	0.41	7.04	5.66	6.34	7.7	3.02
COc1ccc(-c2oc3ncnc(N)c3c2-c2ccc(NC(=O)Nc3cc(C(F)(F)F)ccc3F)cc2)cc1	1.06	0.37	5	2.58	4.28	6.56	14.4	11.9	10.7	1.47
Cc1ccc(O)cc1Nc1ccnc2cc(-c3ccccn3)ccc12	1.15	-0.3	-0.17	1.2	0.39	14.9	48.6	6.77	23.9	2.89
COc1cc(/C=N/Nc2ncnc3[nH]ncc23)ccc1O	4.24	2.9	21.5	1.2	2.2	2.8	26.7	8.34	33.1	4.18
COc1ccc2[nH]c3c4[nH]c5ccc(OC)cc5c4c4c(c3c2c1)C(=O)NC4=O	68.3	66.7	82.7	2.48	8.8	26.9	77.2	56.4	78.2	10.9
Fc1ccc(-c2nn3ccccc3c2-c2ccncc2)cc1	-0.05	-0.94	-1.43	0.01	-0.42	1.08	4.41	0	14.9	2.66
CN1CCC(n2cnc(-c3ccc(F)cc3)c2-c2ccnc(Nc3ccccc3)n2)CC1	0.35	1.06	5.66	1.06	1.42	3.13	4.66	7.17	22.9	0.4
CC(=O)Nc1cccc(C#Cc2cncnc2Nc2ccc(OCc3cccc(F)c3)c(Cl)c2)c1	1.31	2.57	-1.69	0.16	-0.79	4.24	2.15	1.42	1.44	1.95
CN1CCC(n2cnc(-c3ccc(F)cc3)c2-c2ccnc(N)n2)CC1	6.09	2.48	21.3	1	1.6	2.58	7.47	7.38	21.9	-1.27
COc1cccc(-n2ncc3c(N/N=C/c4ccc(F)cc4)ncnc32)c1	0.1	0.77	0.03	1.85	2.88	9.59	14	6.43	13.7	2.42
CS(=O)(=O)CCNCc1coc(-c2ccc3ncnc(Nc4ccc(OCc5ccccc5)cc4)c3c2)c1	0.48	1.2	3.43	1.41	1.21	1.7	8.27	-0.18	5.7	2.64
CS(=O)(=O)CCNCc1ccc(-c2ccc3ncnc(Nc4ccc(OCc5ccccc5)c(C(F)(F)F)c4)c3c2)o1	1.13	-1.28	-0.2	1.1	1.66	4.5	6.16	4.8	2.29	0.23
COC(=O)c1sc(-n2cnc3cc(OC)c(OC)cc32)cc1OCc1ccccc1C(F)(F)F	-0.34	-1.72	-2.84	2.02	-0.15	6.13	24.6	5.85	15.2	3.44

Compound	inhibition [1] [%]	inhibition [2] [%]	inhibition [3] [%]	inhibition [4] [%]	inhibition [5] [%]	inhibition [6] [%]	inhibition [7] [%]	inhibition [8] [%]	inhibition [9] [%]	inhibition [10] [%]
CN(C)CCOc1ccc(-c2nc(-c3ccncc3)c(-c3ccc4c(c3)CC/C4=N\O)[nH]2)cc1	0.05	-0.36	2.58	1.42	1.59	2.53	3.64	6.15	2.63	1.69
COc1ccc(CNC(=O)c2ccc(-c3cc(-c4nnc(C)o4)ccc3C)cc2)cc1	3.03	4.73	8.32	2.76	5.41	1.54	2.92	6.86	6.77	2.25
NC(=O)c1sc(-n2cnc3ccc(C(F)(F)F)cc32)cc1OCc1ccccc1Br	-0.68	1.1	0.16	1.65	2.02	6.13	9.77	5.75	9.85	0.45
NS(=O)(=O)c1ccc(N/N=C2\C(=O)Nc3ccc4ncccc4c32)cc1	9.88	1.09	12.5	1.52	8.94	2.74	31.3	-0.54	31.6	7.16
Nc1nc(-c2ccc(F)cc2)c(-c2ccc3ncccc3n2)s1	0.96	0.41	2.02	1.52	2.44	11.6	7.23	8.76	11.6	3.41
Cc1cccc2c1NC(=O)/C2=N\Nc1ccc(S(N)(=O)=O)cc1	0.28	-0.05	-2.33	0.84	-0.06	6.76	2.58	7.86	2.38	2.84
Fc1cccc(COc2ccc(Nc3ncnc4sc(-c5ccco5)cc34)cc2Cl)c1	0.73	-1.54	-0.36	0.95	1.47	2.24	9.68	3.95	5.81	0.55
CCNC(=O)O[C@H]1CN[C@H](C#Cc2cc3ncnc(Nc4ccc(OCc5cccc(F)c5)c(Cl)c4)c3s2)C1	-0.15	-0.41	-2.78	0.89	0.04	9.17	7.09	4.37	4.15	1.48
COc1cc2c(cc1Nc1nc(Nc3ccsc3C(N)=O)c3cc[nH]c3n1)N(C(=O)CN(C)C)CCC2(C)C	11.9	18.4	68.1	1.65	3.7	2.02	7.92	7.71	7.78	11.3
NS(=O)(=O)c1ccc(Nc2ncc(-c3ccccc3)o2)cc1	0.32	-0.13	0.88	1.46	1.61	6.09	9.25	6.43	18.9	3.13
CC(C)COC(=O)c1ccc2c(c1)/C(=C/Nc1ccc(S(N)(=O)=O)cc1)C(=O)N2	5.85	8.76	48.8	-0.6	1.18	2.01	72.2	4.76	39.7	38.1
Cc1ccc2c(-c3ccnc(Nc4ccccc4)n3)c(-c3ccc(F)cc3)nn2n1	0.72	-1.46	-3.61	0.87	-0.35	1.9	24.1	13.3	33.2	1.85
COc1cccc(-c2c[nH]c3c(N/N=C/c4ccncc4)ncnc23)c1	1.1	0.71	2.78	0.16	-1.66	10.7	48.9	28.6	67.4	3.26
COC(=O)Nc1nc2ccc(Oc3ccc(NC(=O)Nc4cccc(Cl)c4)cc3)cc2[nH]1	-1.04	-0.85	-1.87	0.18	-0.5	1.1	4.14	0.4	1.86	1.34
COc1ccc(-c2cc3c(N)ncnc3o2)cc1	2.23	1.44	6.86	-0.43	-0.51	-3.64	12	5.43	7.33	0.41
COc1cc2ncn(-c3cc(OCc4ccccc4C(F)(F)F)c(C(=O)N(C)C)s3)c2cc1OC	0.27	-0.34	0.56	0.07	0.04	2.6	15.2	4.39	9.54	2.13
